The text below walks through data of article PMC5869772, “Quantitative profiling of BATF family proteins/JUNB/IRF hetero-trimers using Spec-seq”.

The assay has as its target T1, BATF2 (bZIP);JUNB (human;human, UniProt Q8N1L9;P17275 1-142;148-347, |).
T1 sequence 1: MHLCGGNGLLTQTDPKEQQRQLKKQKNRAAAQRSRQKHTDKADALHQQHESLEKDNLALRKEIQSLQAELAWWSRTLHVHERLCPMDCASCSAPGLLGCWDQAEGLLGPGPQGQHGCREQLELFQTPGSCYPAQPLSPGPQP
T1 sequence 2: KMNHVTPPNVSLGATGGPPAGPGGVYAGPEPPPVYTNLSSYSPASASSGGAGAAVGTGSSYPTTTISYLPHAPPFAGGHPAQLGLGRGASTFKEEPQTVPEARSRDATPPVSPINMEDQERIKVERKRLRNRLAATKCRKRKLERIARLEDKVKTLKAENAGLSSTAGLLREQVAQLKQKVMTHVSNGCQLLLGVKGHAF
Description: Spec-seq (EMSA and sequencing of bound and unbound bands); 100 nM BATFx-JUNB, 1 uM dsDNA library, 50 mM K acetate, 20 mM Tris-acetate, 10 mM Mg acetate, 100 ug/ml BSA, pH 7.9, 10% glycerol, 30 min on ice; native 9% PAGE at 4 C; low values mean tight binding. Particulars: protein: recombinant;recombinant; tags: N-terminal mCherry-TEV, cleaved off;C-terminal 6His; copies: 1;1; dsDNA, one strand shown. The essentials: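 The protein, at 100 nM, was incubated with 1 μM double-stranded degenerate DNA library for 30 min on ice in NEB Cutsmart buffer with 10% glycerol, then resolved by native 9% PAGE at 4 °C. Excised bound and unbound bands were PCR-barcoded and Illumina-sequenced, and each sequence's relative binding energy in kT is −ln of its bound/unbound read-count ratio.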
(A gel shift assay detects complexes by their altered migration in electrophoresis.)
As for “GATAGTCTCATTTTCACCCCGTGAAATGACACAGTTGTTCCATTACAGTATCTGT”, the binding signal worked out at 0.717 kT.
Take “GATAGTCTCATTTTCACCCCGTGAAACTGAGTCATTGTTCCATTACAGTATCTGT”: the binding signal is -0.852 kT.
For “GATAGTCTCATTTTCACCCCGTGAAATGAGTGATTTGTTCCATTACAGTATCTGT”, the binding signal was found to be 0.704 kT.
In the case of “GATAGTCTCATTTTCACCCCGTGAAATGACGTCATTGTTCCATTACAGTATCTGT”, the binding signal is -1.32 kT.
Turning to “GATAGTCTCATTTTCACCCCGTGAAATGGCGTCATTGTTCCATTACAGTATCTGT”, the binding signal was -0.0754 kT.
For the sequence “GATAGTCTCATTTTCACCCCGTGAAATTAAGTCATTGTTCCATTACAGTATCTGT”, the binding signal is -0.048 kT.
On to “GATAGTCTCATTTTCACCCCGTGAAATGACGACATTGTTCCATTACAGTATCTGT”, for which the binding signal was 0.288 kT.
For “GATAGTCTCATTTTCACCCCGTGAAATGACTGAGTTGTTCCATTACAGTATCTGT”, the binding signal amounted to 0.387 kT.
Turning to “GATAGTCTCATTTTCACCCCGTGAAAGTAAGTCATTGTTCCATTACAGTATCTGT”, the binding signal stood at 0.203 kT.
For the sequence “GATAGTCTCATTTTCACCCCGTGAAAATGTGTCATTGTTCCATTACAGTATCTGT”, the binding signal was -0.258 kT.
With “GATAGTCTCATTTTCACCCCGTGAAATTGCGTCATTGTTCCATTACAGTATCTGT”, the binding signal was -0.761 kT.
